Our source for the Potency values is PubChem BioAssay (NCATS).

Activity calls are given as the source filed them. A call without a number means that no potency is given here. The call rests on the fitted dose curve; in most records, active means well fitted cell-killing curve with a large enough effect; inconclusive means small, poorly fitted or top-dose-only effect, or effect the other way; inactive means flat fitted curve, though single readings scatter.
Potency means the concentration at half of the fitted maximal effect.

This test in a line: MultiTox-Fluor Cytotoxicity Assay - LYMP1-003 - Dead Cells (AID 961). Further: nearly all actives have a fitted effect of over 70% in size. Conditions: LYMP1-003 lymphoblastoid cells, dead-cell protease fluorescence; series mostly up to 92.2 µM. An excerpt:
NIH Chemical Genomics Center [NCGC]
NIH Molecular Libraries Screening Centers Network [MLSCN]
National Institutes of Environmental Health Sciences [NIEHS]
National Toxicology Program [NTP]
We have developed a 1536-well cell-based assay for quantitative high throughput screening (qHTS) against a number of cell lines to determine in vitro cytotoxicity of small molecules. This particular assay uses a human lymphoblastoid cell line (LYMP1-003) purchased from Coriell Institute.
NCGC Assay Protocol Summary:
The MultiTox-Fluor Cytotoxicity Assay (Promega) is a homogeneous method to simultaneously measure the relative number of live and dead cells in culture by detecting changes in cell membrane integrity. There are two fluorogenic peptide substrates in the assay reagent. Viable cells are determined when the cell-permeant substrate (GF-AFC) enters the cell and is cleaved by protease from live cells resulting in liberated fluorophore. This live-cell protease activity restricted to viable cells is proportional to cell number. The dead cells are determined by using fluorogenic cell-impermeant peptide substrate (bis-AAF-R110) which cleaved by dead cell proteases leaking from damaged cell membrane.
Using the MultiTox-Fluor Cytotoxicity Assay, the relative number of dead cells was measured in the lymphoblastoid cell line with complete culture medium following compound treatment for 16 hours. The assay was performed in opaque black Kalypsys 1536-well plates. In the screen, tetraoctylammonium bromide was used as positive control. Library compounds were measured for their ability to cause acute toxicity in the cell line, as reflected by an increase in dead cell protease activity, in a concentration-dependent manner. Data were normalized to the controls for basal activity (DMSO only) and 100% stimulation (15 uM tetraoctylammonium bromide). AC50 values were determined from concentration-response data modeled with the standard Hill equation.
qHTS protocol for MultiTox-Fluor Cytotoxicity assay
[Step] [Parameter] [Value] [Description]
1. Reagent; 5 uL; 2500 lymphoblastoid cells/well
2. Time; 5 hr; 37 C incubation
4. Controls; 23 nL; Tetraoctylammonium bromide 6.4pM to 92 uM
5. Time; 16 hr; 37 C incubation
6. Reagent; 5 uL; MuliTox-Fluor Assay reagent
7. Time; 60 min; Room Temperature
8. Detection; dead-cell fluorescence (Ex/Em=485/520); EnVision plate reader
Keywords: cytotoxicity, lymphoblastoid cell line, fluorescence, NTPHTS, NTPHTS_NCGC, NIEHS, EPA, DSSTox, MLSMR, MLSCN, NIH Roadmap, qHTS, NCGC
For `[O-][N+](=Nc1ccccc1)c1ccccc1`, the Potency entry was “inactive”.

Take `Cc1ccc(S(=O)(=O)O)cc1C`: the Potency result was “inactive”.

`C[C@H](CCC(=O)O)[C@H]1CC[C@H]2[C@@H]3[C@H](O)C[C@@H]4C[C@H](O)CC[C@]4(C)[C@H]3C[C@H](O)[C@]12C`: the Potency entry is “inactive”.

As to `OC[C@H]1O[C@@H]2O[C@H]3[C@H](O)[C@@H](O)[C@@H](O[C@H]4[C@H](O)[C@@H](O)[C@@H](O[C@H]5[C@H](O)[C@@H](O)[C@@H](O[C@H]6[C@H](O)[C@@H](O)[C@@H](O[C@H]7[C@H](O)[C@@H](O)[C@@H](O[C@H]1[C@H](O)[C@H]2O)O[C@@H]7CO)O[C@@H]6CO)O[C@@H]5CO)O[C@@H]4CO)O[C@@H]3CO`, the Potency result was “inactive”.

For the molecule `O=P(O)(O)O`, the Potency entry was “inactive”.

In the case of `COC(=O)c1ccccc1O`, the Potency result is “inactive”.

Consider `CCCCC`, for which the Potency result is “inactive”.

`CCOC(C)OCC`: the Potency result was “inactive”.

With `O=c1n(CC2CO2)c(=O)n(CC2CO2)c(=O)n1CC1CO1` (configuration not stated), the Potency is 50.1 µM (active).

Regarding `CC1=CCC2CC1C2(C)C` (configuration not stated), the Potency result was “inactive”.

For `Cc1ncc[nH]1`, the Potency entry is “inactive”.

Regarding `CO/N=C(/C(=O)N[C@@H]1C(=O)N2C(C(=O)O)=C(COC(N)=O)CS[C@H]12)c1ccco1`, the Potency entry was “inactive”.

For `C[C@H](CCC(=O)O)[C@H]1CC[C@H]2[C@@H]3CC[C@@H]4C[C@H](O)CC[C@]4(C)[C@H]3C[C@H](O)[C@]12C`, the Potency entry is “inactive”.

For the molecule `C/C=C/C=C/C(=O)O`, the Potency result was “inactive”.

In the case of `NCCN`, the Potency result is “inactive”.

For the molecule `CC/C=C\C/C=C\C/C=C\CCCCCCCC(=O)O`, the Potency entry was “inactive”.

Take `ClC(Cl)Cl`: the Potency result was “inactive”.

For the molecule `CC[C@H]1OC(=O)[C@H](C)[C@@H](O[C@H]2C[C@@](C)(OC)[C@@H](O)[C@H](C)O2)[C@H](C)[C@@H](O[C@@H]2O[C@H](C)C[C@H](N(C)C)[C@H]2O)[C@](C)(O)C[C@@H](C)CN(C)[C@H](C)[C@@H](O)[C@]1(C)O`, the Potency entry was “inactive”.

As for `Oc1ccc(/C=C/c2cc(O)cc(O)c2)cc1`, the Potency result was “inactive”.

For the molecule `NC(N)=O`, the Potency result was “inactive”.

`CC(C)(C)CC(C)(C)c1ccc(OCCO)cc1`: the Potency result was “inactive”.

On to `Nc1ccc(N=Nc2ccccc2)c(N)n1`, for which the Potency entry is “inactive”.

For `C[C@H]1O[C@@H](O[C@H]2[C@@H](O)C[C@H](O[C@H]3[C@@H](O)C[C@H](O[C@H]4CC[C@@]5(C)[C@H](CC[C@@H]6[C@@H]5C[C@@H](O)[C@]5(C)[C@@H](C7=CC(=O)OC7)CC[C@]65O)C4)O[C@@H]3C)O[C@@H]2C)C[C@H](O)[C@@H]1O`, the Potency was 1.58 µM (active).

As to `CC1=CC(=O)NS(=O)(=O)O1`, the Potency entry is “inactive”.

Consider `OCc1ccccc1`, for which the Potency entry was “inactive”.

`OB(O)O`: the Potency entry was “inactive”.

Take `Nc1ncnc2c1ncn2[C@H]1CC[C@@H](CO)O1`: the Potency result is “inactive”.

Consider `C=C1C(CCl)(CCl)C2(Cl)C(Cl)C(Cl)C1(Cl)C2(Cl)Cl` (configuration not stated), for which the Potency was 50.1 µM (active).

Regarding `OCC(O)CO`, the Potency entry was “inactive”.

Consider `CCCCO`, for which the Potency result is “inactive”.

Regarding `CO`, the Potency entry was “inactive”.

`O.O.O.O.O.O.O.O=S(=O)([O-])[O-].[Co+2]`: the Potency result is “inactive”.

With `Oc1cccc(O)c1O`, the Potency result was “inactive”.

In the case of `CC(C)O`, the Potency entry was “inactive”.

Consider `OCl`, for which the Potency entry is “inactive”.

As to `Nc1nccs1`, the Potency result was “inactive”.

Take `c1ccc2ccccc2c1`: the Potency entry is “inactive”.
